Assay results published in PubChem BioAssay AID435019 (Southern Research Specialized Biocontainment Screening …, 2010).
Out of some 2,300 compounds screened, about 1,200 (52%) were called active. No rule for the calls is given here. The set was probably picked from earlier hits. Some of the results follow. Entries with a potency or affinity are not part of this list.

Experiment: mammalian cell cytotoxicity, dose response, cytotoxicity control for M. tuberculosis inhibitor project (AID 435019);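 also: lower values mean fewer viable cells so more cytotoxicity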
Conditions: cytotoxicity counter-screen; series mostly up to 40 µM

Structure (SMILES) | outcome
Cc1c2c(nc3ccccc13)CCC(C)C2 (stereo unspecified) | inactive
O=C1C(c2ccccc2)=[N+]([O-])c2ccccc21 | inactive
COc1ccc(NC(=O)CSC2CCCCC2)cc1 | inactive
COc1ccc(C2CC(=O)c3cnc(Nc4cc(C)cc(C)c4)nc3C2)cc1 (stereo unspecified) | inactive
COc1ccc(NC(=O)c2oc3ccc(S(=O)(=O)N4CCOCC4)cc3c2C)cc1 | inactive
O=C(N/N=C/c1c(F)c(F)c(F)c(F)c1F)c1cccc(S(=O)(=O)N2CCOCC2)c1 | inactive
COc1cc2cc(C(c3nnnn3C(C)(C)C)N3CCc4ccccc43)c(=O)[nH]c2cc1OC (stereo unspecified) | inactive
COc1ccc(C2=NC(=O)/C(=C\c3cc(OC)c(OC)c(OC)c3)O2)cc1 | inactive
CCCCOC(=O)c1ccc(NC(=S)NC(=O)c2c(Br)c(C)nn2C)cc1 | inactive
CN(CCO)c1cc(Sc2nc3ccccc3s2)c2nonc2c1[N+](=O)[O-] | inactive
CCCSC1=C(C#N)C(c2ccc(Cl)cc2Cl)CC(=O)N1 (stereo unspecified) | inactive
CN(C(=O)COC(=O)/C=C/c1ccc(Cl)c(Cl)c1)c1c(N)n(Cc2ccccc2)c(=O)[nH]c1=O | inactive
C=CCOc1c(Br)cc(CNc2nccs2)cc1OC | inactive
O=C(CCc1nnc(CCCc2ccccc2)o1)NCCCC1CCCC1 | inactive
COc1ccc(N/C=C(\C2OC(=O)c3ccccc32)[N+](=O)[O-])cc1 (stereo unspecified) | inactive
COc1ccc(N=N/C(=C\O)C(=O)c2cccs2)cc1 | inactive
Cc1nc(SCC(=O)Nc2ccc(OCc3ccccc3)cc2)n[nH]1 | inactive
C=CCc1cccc2cc(C(=O)OCC(=O)c3ccccc3)c(=O)oc12 | inactive
Cn1ccnc1C(=O)C1CCCN(Cc2cn[nH]c2-c2ccc(-c3ccccc3)cc2)C1 (stereo unspecified) | inactive
CC(=O)c1cccc(Nc2nc(-c3cccnc3)cs2)c1 | inactive
O=C(OCc1csc(Nc2ccccc2)n1)c1ccc(Cl)cc1 | inactive
O=C(/C=C/c1ccc([N+](=O)[O-])cc1)NC1CC2CCC1C2 (stereo unspecified) | inactive
CC(C)Oc1ccc(C(=O)N/N=C/c2ccc(-c3ccc(S(=O)(=O)Nc4ncccn4)cc3)o2)cc1 | inactive

Structure (SMILES) | outcome
O=C(c1ccc([N+](=O)[O-])s1)N1CCN(c2ccc(C(F)(F)F)cn2)CC1 | inactive
O=c1[nH]c(CN2CC=C(c3ccccc3)CC2)nc2cc(C(F)(F)F)ccc12 | inactive
CC(C)CNC(=S)NC(=O)c1csc([N+](=O)[O-])c1 | inactive
O=C(Nc1cc(C(F)(F)F)ccc1Cl)C(Sc1cccc[n+]1[O-])c1ccccc1 (stereo unspecified) | inactive
CC1(C)CC(=O)c2cc(C(=O)NNc3ccccc3)c(=O)n(-c3ccccc3)c2C1 | inactive
COc1ccc(NC(=O)CSc2nnc(-c3ccccn3)n2N)cc1Cl | inactive
CSc1nn(-c2ccc(C(=O)OCC(=O)NC(=O)NC(C)C)cc2)c(=S)s1 | inactive
COc1cc2c(cc1OC)CN(CCC(=O)c1ccc(Br)cc1)CC2 | inactive
C#CCCc1cscc1/C=[N+](\[O-])c1ccc(C(=O)OCC)cc1 | inactive
Cn1cnnc1SCc1ccc(-c2ccc(Br)cc2)o1 | inactive
Cc1ccc(NC(=O)/C(Cl)=C\c2ccccc2)cc1 | inactive
CCc1ccc(/C=C2/C(=O)N(C)C(=S)N2CC(=O)OC)s1 | inactive
Oc1ccc(/C=N/n2c3ccccc3c3ccccc32)cc1 | inactive
Cc1ccc(N2C(=O)C(F)(F)C2c2ccccc2)cc1 (stereo unspecified) | inactive
COc1ccccc1N1CCN(/N=C/C(Cl)=C/c2ccccc2)CC1 | inactive
OCCN(/C=N/c1nc(-c2ccc(Br)cc2)cs1)CCO | inactive
CCOC(=O)c1cc2cc3ccccc3cc2oc1=O | inactive
CCOC(=O)c1cnc(SC2CCc3ccccc3C2=O)nc1N (stereo unspecified) | inactive
CC(Oc1cc2oc(=O)c3c(c2cc1Cl)CCCC3)C(=O)NCc1ccccn1 (stereo unspecified) | inactive
CCOC(=O)C1CCN(c2cc3c(cc2NC(=O)c2ccccc2Cl)n(C)c(=O)n3C)CC1 | inactive
CC1=NN(c2ccc(C)c(C)c2)C(=O)/C1=C\C=C\c1ccc([N+](=O)[O-])o1 | inactive
CCN(CC(=O)NCc1cccs1)C(=O)c1ccc([N+](=O)[O-])o1 | inactive
CC(C)=N/N=C1/NC(=O)C(Cc2ccccc2)S1 (stereo unspecified) | inactive

Structure (SMILES) | outcome
Cc1cc(Nc2ccccc2)c2c([N+](=O)[O-])ccc(C)c2n1 | inactive
O=c1c2cc(-c3ccccc3)sc2ncn1/N=C/c1ccco1 | inactive
Cc1ccc(N/N=C/C=C/c2ccco2)cc1 | inactive
CCOC(=O)c1nc2sc3c(c2c(=O)[nH]1)CCC(C)C3 (stereo unspecified) | inactive
CCOC(=O)CCCNC(=O)COC(=O)c1cc(Br)c(Br)s1 | inactive
CCOC(=O)CSc1nn(-c2ccccc2)c(=S)s1 | inactive
CCOC(=O)CSc1nnc(SCCN2C(=O)c3ccccc3C2=O)s1 | inactive
Cc1ccc2c(c1)C1C[N+](C)(CC(=O)c3ccc(Cl)cc3Cl)CCC1N2C(=O)c1ccc(F)cc1 (stereo unspecified) | inactive
COC(=O)COc1ccc(-c2ccccc2)cc1C=O | inactive
CCCCCCCCSc1nnc(CSc2nc3nc(C)cc(C)n3n2)o1 | inactive
Cc1cc(C)c2cc(C(=O)Nc3ccc(C)c(F)c3)[nH]c2c1 | inactive
COC(=O)c1ccc(N/C(C)=C/C(=O)c2ccc(C)o2)cc1 | inactive
Cc1ccccc1NC(=O)Cc1nc(COC(=O)/C=C/c2ccccc2)cs1 | inactive
COC(=O)c1cc(/C=C/c2ccccc2)on1 | inactive
N#Cc1c(SCC(N)=O)nsc1SCc1ccccc1Cl | inactive
O=C(CN1CCN(c2nc(-c3ccc(F)cc3)cs2)CC1)NCc1ccc2c(c1)OCO2 | inactive
CCCCOc1ccc(-c2nnn(C(C)C(=O)OCC)n2)cc1 (stereo unspecified) | inactive
Cc1cccc(N2CCN(CC(=O)Nc3nccs3)CC2)c1C | inactive
CC1CCc2c(C(=O)Nc3nccs3)csc2C1 (stereo unspecified) | inactive
Nc1ccc2cc(Br)ccc2c1 | inactive
COC(=O)c1ccc(N/N=C/c2cc([N+](=O)[O-])cc(OC)c2O)cc1 | inactive
COC(=O)Cc1ccc(NC(=O)c2ccc(Br)o2)cc1 | inactive
CC1CCN(C(=O)c2ccc(-c3ccccc3Cl)o2)CC1 | inactive

Structure (SMILES) | outcome
CCOC(=O)CSCC(=O)N1CCC(Cc2ccccc2)CC1 | inactive
COc1ccc(OC(=O)c2cc3cc(Cl)ccc3oc2=O)cc1 | inactive
Cc1cccc(OCC(=O)NNC(=O)c2cc3ccccc3oc2=O)c1 | inactive
Cn1c(SCc2ccccc2)nc(N)c(N=O)c1=O | inactive
CCOc1ccc(NC(=O)CSc2cn[nH]n2)cc1 | inactive
CCOc1ccc(N=CNc2ccc(OCC)cc2)cc1 | inactive
Cc1ccc(C(=O)N/N=C/C=C/c2ccccc2)cc1 | inactive
COc1ccc(OCCCC(=O)OC(C)C(=O)Nc2ccccc2[N+](=O)[O-])cc1 (stereo unspecified) | inactive
CCOC(=O)COn1c2c(c3c4no[n+]([O-])c4ccc31)CCCC2 | inactive
Cc1cc(=O)n2[nH]c(Nc3cccc(Cl)c3)nc2n1 | inactive
Cc1cc(O)c(/C=N/Nc2cccc(Cl)c2)c(=O)o1 | inactive
COc1ccc(N2C(=O)C(Cl)=C(Nc3ccccc3O)C2=O)cc1 | inactive
Nc1cnc(-c2ccccc2)nc1Cl | inactive
COc1ccc2[nH]c(=O)c(CNc3cccc(C)c3)cc2c1 | inactive
c1nc2n(n1)C1=C(CCCC1)C1(CCCCC1)N2 | inactive
O=c1oc(-c2ccccc2[N+](=O)[O-])nc2ccccc12 | inactive
CCOC(=O)c1ccc(NC(=S)NCCc2ccc(F)cc2)cc1 | inactive
Cc1ccc(CN2C3CCCC2CC(NC(=S)NCc2ccccc2)C3)cc1 (stereo unspecified) | inactive
O=C(CCSc1ccc(Cl)cc1)NC12CC3CC(CC(C3)C1)C2 | inactive
O=C(Oc1ccccc1)c1ccccc1OS(=O)(=O)c1ccccc1 | inactive
Cc1cc(N2CCN(C(=O)Nc3ccccc3C#N)CC2)c2ccccc2n1 | inactive
COc1cc(/C=C2\C(=O)N(c3ccc(S(N)(=O)=O)cc3)N=C2C)ccc1OC(=O)c1ccco1 | inactive
CSc1nsc(SCC(=O)Nc2ccc(F)cc2F)n1 | inactive

Structure (SMILES) | outcome
CC(OC(=O)c1cnc2ccccc2n1)c1ccccc1Cl (stereo unspecified) | inactive
Cc1nc(N2CCN(c3ccccn3)CC2)c2c(C)c(C(=O)N3CCN(c4ccc(F)cc4)CC3)sc2n1 | inactive
CCOc1ccc(-n2c(O)c(/C=N/Nc3nnc(C)c(=O)[nH]3)c3ccccc3c2=O)cc1 | inactive
CCOc1ccc(NC(C)c2cc(Cl)ccc2O)cc1 (stereo unspecified) | inactive
CCc1ccc(Nc2n[n+](C)c(-c3ccncc3)s2)cc1 | inactive
Cc1nc2ccc(NC(=O)c3ccc([N+](=O)[O-])cc3[N+](=O)[O-])cc2s1 | inactive
Cc1ccc(C(=O)Nc2ccc3c4c(cccc24)CC3)cc1[N+](=O)[O-] | inactive
O=C1c2ccccc2CC1Sc1nnc(-c2ccncc2)o1 (stereo unspecified) | inactive
CC(C)NCC(O)c1ccc(O)c(O)c1 (stereo unspecified) | inactive
CSc1ccccc1C(=O)NC1CCSc2ccccc21 (stereo unspecified) | inactive
CON(C)c1nc(C2CCCCC2)c2cc(C)ccc2n1 | inactive
Cc1ccc(C)c(N/C(N)=N/c2nc(C)cc(C)n2)c1 | inactive
C/C=C(\C)C(=O)Nc1cccc(C2=NOC3(C2)C[C@H](C(N)=O)N(C(=O)c2cc([N+](=O)[O-])cc([N+](=O)[O-])c2)C3)c1 (stereo partly specified) | inactive
CC(C)CCNC(=O)C(c1ccc(O)cc1)N(C(=O)C1COc2ccccc2O1)c1cccc(O)c1 (stereo unspecified) | inactive
CCOC(=O)COc1ccc(/C=C2\NC(=S)N(CC)C2=O)cc1 | inactive
Cc1cc2c(ccc3c2no[n+]3[O-])nn1 | inactive
O=C(c1ccc(-c2cccc(C(F)(F)F)c2)o1)N1CCN(c2ccccc2O)CC1 | inactive
COC(=O)C(C)Oc1ccc2c(c1)O/C(=C\c1ccco1)C2=O (stereo unspecified) | inactive
CCOC(=O)C(C)Oc1ccc(OCc2ccccc2)cc1 (stereo unspecified) | inactive
